Screens (PubChem BioAssay)
In the library only some 15% were active in any assay of this set; here they are far more common.
ALOX12 inh: Primary qHTS assay for inhibitors of human arachidonate 12S-lipoxygenase (ALOX12): Round 2; purified 12hLO, xylenol orange hydroperoxide absorbance; Polyunsaturated fatty acid lipoxygenase ALOX12 (Homo sapiens), P18054; 580,000 tested, 1.1% active; Potency, µM (top dose mostly 108 µM), for inactives: at the top dose activity change, negative = inhibition, usual class: inhibitors
Target sequence (P18054 whole entry, looked up): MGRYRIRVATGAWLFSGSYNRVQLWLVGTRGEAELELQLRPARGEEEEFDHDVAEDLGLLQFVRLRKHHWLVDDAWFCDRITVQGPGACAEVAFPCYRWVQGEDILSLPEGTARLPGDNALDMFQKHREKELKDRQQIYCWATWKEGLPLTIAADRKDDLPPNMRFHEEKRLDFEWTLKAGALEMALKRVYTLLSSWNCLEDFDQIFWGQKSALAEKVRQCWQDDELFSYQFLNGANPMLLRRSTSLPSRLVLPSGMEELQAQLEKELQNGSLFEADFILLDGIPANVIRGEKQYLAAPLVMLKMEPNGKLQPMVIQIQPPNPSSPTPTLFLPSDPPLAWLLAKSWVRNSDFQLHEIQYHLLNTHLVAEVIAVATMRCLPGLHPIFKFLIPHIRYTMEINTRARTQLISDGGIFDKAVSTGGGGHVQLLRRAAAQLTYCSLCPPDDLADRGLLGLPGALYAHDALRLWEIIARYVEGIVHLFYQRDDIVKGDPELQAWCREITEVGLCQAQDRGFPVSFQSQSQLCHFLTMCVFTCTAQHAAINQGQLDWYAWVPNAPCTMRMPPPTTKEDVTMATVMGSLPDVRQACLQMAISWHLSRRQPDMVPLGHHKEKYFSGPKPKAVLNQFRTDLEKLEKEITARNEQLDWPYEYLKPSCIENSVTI
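Purified human 12hLO (150 nM final) in 25 mM Hepes, 0.01% Triton X-100, pH 7.0 was preincubated 15 min at room temperature with compound. Then 40 uM arachidonic acid was added, 30 min. Hydroperoxide was read by Fe-XO absorbance ratio 573/405 nm.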
DT40 TDP1 CPT: qHTS for Inhibitors of human tyrosyl-DNA phosphodiesterase 1 (TDP1): qHTS in cells in presence of CPT; chicken DT40 Tdp1-/-;hTDP1 cells + 20 nM CPT, ATP luminescence, 48 h; Potency, µM (titrated, usually from 46.2 µM), inactives show at the top dose activity change, negative = growth inhibition, usual class: inhibitors; 420,000 tested, 12% active; AID 686979, 2013; also: nearly all actives have a fitted effect of over 55% in size
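Chicken DT40 Tdp1-/- cells complemented with human TDP1, 400 cells/well, exposed to compounds plus 20 nM camptothecin for at least 48 h at 37 C; viability read as ATP content by CellTiter-Glo luminescence.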
ELG1 repair inh: qHTS screen for small molecules that inhibit ELG1-dependent DNA repair in human embryonic kidney (HEK293T) cells expressing luciferase-tagged ELG1; AID 504467, 2011; Potency, µM (doses to about 46.1 µM), for inactives: top-dose activity change, negative = inhibition, most hits filed as inhibitors; 330,000 tested, 2.3% active; HEK293T ELG1-luciferase reporter, luminescence, 16 h; DNA damage induced by 5-fluorouridine; also: nearly all actives have a fitted effect of over 55% in size
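Cells (2,000 per well) received 5-fluorouridine plus test compound or DMSO and were incubated 16 hr at 37 °C, 5% CO2. Luciferase activity was read by luminescence 30 min after ONE-Glo addition; signal suppression marked inhibition of damage-induced ELG1 function.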
RORg inh: qHTS for inhibitors of ROR gamma transcriptional activity | Nuclear receptor ROR-gamma (Mus musculus), P51450 | Drosophila S2 Gal4-RORgamma UAS-luciferase reporter, 20 h | Potency, µM (titrated, usually from 53.6 µM), inactives show top-dose activity change, negative = inhibition, most hits filed as inhibitors | 310,000 tested, 5.4% active | AID 2551, 2010; also: nearly all actives have a fitted effect of over 60% in size
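A Gal4/UAS one-hybrid system in insect cells: metallothionein-promoter Gal4–ROR gamma fusion plus Photinus luciferase reporter. Copper sulfate 700 uM final, 20 hr ambient incubation, luminescent detection after 10 min with reagent.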
DT40 TDP1 no CPT: qHTS for Inhibitors of human tyrosyl-DNA phosphodiesterase 1 (TDP1): qHTS in cells in absence of CPT. DT40 Tdp1-/- hTDP1 cells, no CPT, ATP luminescence, 48 h. Potency, µM (titrated, usually from 46.2 µM), without a hit: top-dose activity change, negative = growth inhibition, hits mostly inhibitors. 420,000 tested, 15% active. AID 686978, 2013; also: nearly all actives have a fitted effect of over 55% in size
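Stably hTDP1-transfected Tdp1-null chicken DT40 cells were treated with library compounds minus camptothecin and grown for at least 48 hr at 37 °C, after which cellular ATP was quantified by luminescence.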
VP16 counter: VP16 counterscreen qHTS for inhibitors of ROR gamma transcriptional activity. AID 2546, 2010. Drosophila S2 Gal4-VP16 UAS-luciferase, luminescence, 20 h. Potency, µM (top dose mostly 53.6 µM), for inactives: at the highest dose activity, negative = inhibition, usual class: inhibitors. 310,000 tested, 3.5% active;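 also: Gal4-VP16 expression switched on by copper sulfate through the metallothionein promoter; nearly all actives have a fitted effect of over 50% in size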
* = called active by the depositor; [ ] = dose if it differs, or a comment. Calls follow the shape of the dose curve; as a rule, active = well fitted curve in the direction sought with a large enough effect; inconclusive = small, poorly fitted or top-dose-only effect, or another doubt; inactive = no such curve, though single readings can be large; an effect the other way counts as inactive or inconclusive. % is scaled to controls: 0 for no effect and ±100 for the full control effect; potency is read from the fitted curve at half-maximal effect.

`Cc1ccccc1-c1cc2nc(NCCc3ccncc3)n(C)c(=O)c2s1` gave ALOX12 inh 6.2%, DT40 TDP1 CPT 16.4µM* and DT40 TDP1 no CPT 14.6µM*.
`NS(=O)(=O)c1ccc(Nc2ccc3cc(S(=O)(=O)N4CCCCC4)ccc3n2)cc1` gave ALOX12 inh -17.6%, DT40 TDP1 CPT inconclusive, ELG1 repair inh -7.8%, RORg inh 15.3%, DT40 TDP1 no CPT inconclusive and VP16 counter -0.9%.
O=C(CNC(=O)c1ccccc1F)c1ccccc1 was read as ALOX12 inh 2.3%, DT40 TDP1 CPT -22.0%, ELG1 repair inh inconclusive, RORg inh 11.2µM*, DT40 TDP1 no CPT 16.6% and VP16 counter inconclusive.
For O=C(COc1cccc(-c2noc(-c3ccccc3F)n2)c1)N1CCCC1 the results were ALOX12 inh 18.6%.
Screening COc1ccc(/C=C/C(=O)Nc2ccc(S(=O)(=O)N3CCOCC3)cc2)c(OC)c1 returned ALOX12 inh 15.8%, DT40 TDP1 CPT inconclusive, ELG1 repair inh 23.1µM* and DT40 TDP1 no CPT 18.4µM*.
Screening Oc1ccc(O)c(Cc2nc3ccccc3[nH]2)c1 returned ALOX12 inh inconclusive, DT40 TDP1 CPT inconclusive, ELG1 repair inh 8.4%, RORg inh 15.8µM*, DT40 TDP1 no CPT 8.2µM* and VP16 counter -29.4%.
CCC1CCCCN1C(=O)CSc1nc2ccccc2n1CCC#N (centres undefined) was read as ALOX12 inh 44.2%.
For Cc1ccc(S(=O)(=O)N(C)C[C@@H]2OCCCC[C@@H](C)Oc3ccc(NS(=O)(=O)c4c(C)noc4C)cc3C(=O)N([C@H](C)CO)C[C@@H]2C)cc1 the results were ALOX12 inh inconclusive, DT40 TDP1 CPT 16.4µM* and DT40 TDP1 no CPT 11.6µM*.
`O=[N+]([O-])c1cccc(SSc2cccc([N+](=O)[O-])c2)c1` gave ALOX12 inh 2.51µM*, DT40 TDP1 CPT 3.66µM* and DT40 TDP1 no CPT 4.61µM*.
`O=C(NC(=S)Nc1ccc(CN2CCOCC2)cc1)c1ccc([N+](=O)[O-])cc1` gave ALOX12 inh -18.8%, DT40 TDP1 CPT inconclusive, ELG1 repair inh inconclusive, RORg inh 14.1µM*, DT40 TDP1 no CPT -23.6% and VP16 counter 10µM*.
Cc1[nH]c(I)c(C)c1C=O was read as ALOX12 inh 14.1µM*.
Screening CC1(C)CC2CC(C)(CN2S(=O)(=O)c2ccc(C(=O)Nc3ccc(S(=O)(=O)N4CCOCC4)cc3)cc2)C1 (centres undefined) returned ALOX12 inh -15.9%, DT40 TDP1 CPT 3.66µM*, ELG1 repair inh 16.1%, RORg inh inconclusive, DT40 TDP1 no CPT 5.17µM* and VP16 counter inconclusive.
FC(F)(F)c1cc(Cc2nc3ccccc3n2C(CCc2ccccc2)c2nc3ccccc3[nH]2)cc(C(F)(F)F)c1 (centres undefined) was read as ALOX12 inh -6.6%, DT40 TDP1 CPT 7.31µM* and DT40 TDP1 no CPT 7.31µM*.
For CCCNC(=O)c1c(N)n(-c2cc(OC)cc(OC)c2)c2nc3ccccc3nc12 the results were ALOX12 inh 0.0%, DT40 TDP1 CPT inconclusive, ELG1 repair inh 18.4µM*, RORg inh -2.9%, DT40 TDP1 no CPT inconclusive and VP16 counter -14.9%.
`O=C1C(=O)N(CCCc2ccccc2)c2ccccc21` gave DT40 TDP1 CPT 2.06µM*, ELG1 repair inh 4.4%, RORg inh inconclusive, DT40 TDP1 no CPT 1.64µM* and VP16 counter 6.9%.
Screening CCCCN1C(N)=NC[C@@H]1c1ccccc1 returned ALOX12 inh -3.3%, DT40 TDP1 CPT 16.4µM* and DT40 TDP1 no CPT 13µM*.
Screening CCOc1ccc(NC(=O)Cn2c(-c3ccc(F)cc3)nc(C)c(CCO)c2=O)cc1 returned ALOX12 inh 15.0%.
CN(C)C(=O)C1CCc2nnc(C(C)(C)C)n21 (centres undefined) was read as ALOX12 inh 4.8%[12.5 µM].
Screening CS(=O)(=O)NC1CCN(C(=O)c2cc(Br)ccc2F)CC1 returned ALOX12 inh -48.7%.
`CCCCOc1ccc(C(=O)NC(=S)Nc2ccc(CN3CCOCC3)cc2)cc1` gave ALOX12 inh inconclusive, DT40 TDP1 CPT inconclusive, ELG1 repair inh -17.0%, RORg inh inconclusive, DT40 TDP1 no CPT inconclusive and VP16 counter 1.0%.
Screening COc1cccc(-c2cnc3c(NC(C)=O)cc(-c4cccc(NS(C)(=O)=O)c4)cn23)c1 returned ALOX12 inh 4.0%, DT40 TDP1 CPT 25.9µM* and DT40 TDP1 no CPT 23.1µM*.
Screening O=C(Nc1c(Cl)cccc1Cl)C1CC1(c1ccccc1)c1ccccc1 (centres undefined) returned ALOX12 inh -5.5%.
O=C(CCNC(=O)c1cccs1)Nc1cc(Cl)ccc1Cl was read as ALOX12 inh 39.6%.
For COc1ccc(CC(N)c2csc(Nc3cc(NCCCO)ncn3)n2)cc1 (centres undefined) the results were ALOX12 inh 1.4%, DT40 TDP1 CPT inconclusive and DT40 TDP1 no CPT inconclusive.
`Fc1cccc(NC(=S)NCCc2ccccc2)c1` gave ALOX12 inh inconclusive, DT40 TDP1 CPT inconclusive, ELG1 repair inh 17.9%, RORg inh 3.16µM*, DT40 TDP1 no CPT 20.6µM* and VP16 counter inconclusive.
Screening COc1ccc(N(C(=O)c2cccnc2)S(=O)(=O)c2ccc3c4c(cccc24)C(=O)N3C)cc1 returned ALOX12 inh 2.6%, DT40 TDP1 CPT inconclusive, ELG1 repair inh -2.0%, RORg inh -15.3%, DT40 TDP1 no CPT inconclusive and VP16 counter inconclusive.
CCNc1cc(N2CCC(CCC(=O)N3CCN(c4cccc(OC)c4)CC3)CC2)ncn1 was read as ALOX12 inh 28.1%.
